# Data published in the supplement of paper PMC8728848.
# The entries come from a sample that favours the strongest signals as a whole.
# B1: TIM1 (protein)
# chain: ADGIQSVKVGGEAGPSVTLPCHYSGAVTSMCWNRGSCSLFTCQNGIVWTNGTHVTYRKDTRYKLLGDLSRRDVSLTIENTAVSDSGVYCCRVEHRGWFNDMKITVSLEIVPPHHHHHH
# Tests used:
# Test in all cases: glycan array binding signal (z-score within array); higher = stronger binding
# Settings in all cases: glycan notation: IUPAC condensed, linker removed
# [1] = biological target: Fuc(a1-2)Gal(b1-3)GlcNAc(b1-2)Man(a1-3)[Fuc(a1-2)Gal(b1-3)GlcNAc(b1-2)Man(a1-6)]Man(b1-4)GlcNAc(b1-4)[Fuc(a1-6)]GlcNAc
# Method in brief: (§1)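 Glycan array data were curated from 3228 arrays in the Consortium for Functional Glycomics database and kept only where the protein sequence was available. Glycan names were converted to IUPAC-condensed notation, and columns mapping to the same glycan were averaged. The binding signal is a within-array Z-score, averaged across arrays of the same protein sequence at different concentrations or buffers and across linkers. Negative Z-scores can be read as non-binding.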
# [2] = biological target: Fuc(a1-2)Gal(b1-3)GlcNAc(b1-3)GalNAc
# Method in brief: as §1
# [3] = biological target: Fuc(a1-2)Gal(b1-4)[Fuc(a1-3)]GlcNAc(b1-2)Man(a1-3)[Fuc(a1-2)Gal(b1-4)[Fuc(a1-3)]GlcNAc(b1-2)Man(a1-6)]Man(b1-4)GlcNAc(b1-4)[Fuc(a1-6)]GlcNAc
# Method in brief: as §1
# [4] = biological target: Fuc(a1-2)Gal3S(b1-4)GlcNAc
# Method in brief: as §1
# [5] = biological target: Fuc(a1-2)[Gal(a1-3)]Gal(b1-4)GlcNAc(b1-3)[Fuc(a1-2)[Gal(a1-3)]Gal(b1-4)GlcNAc(b1-6)]GalNAc
# Method in brief: as §1
# [6] = biological target: Fuc(a1-2)[GalNAc(a1-3)]Gal(b1-3)GlcNAc
# Method in brief: as §1
# [7] = biological target: Fuc(a1-2)[GalNAc(a1-3)]Gal(b1-4)GlcNAc(b1-2)Man(a1-3)[Fuc(a1-2)[GalNAc(a1-3)]Gal(b1-4)GlcNAc(b1-2)Man(a1-6)]Man(b1-4)GlcNAc(b1-4)[Fuc(a1-6)]GlcNAc
# Method in brief: as §1
# [8] = biological target: Fuc(a1-4)GlcNAc
# Method in brief: as §1
# [9] = biological target: Gal(a1-3)Gal(b1-3)GlcNAc(b1-3)GalNAc
# Method in brief: as §1
# [10] = biological target: Gal(a1-3)Gal(b1-3)[Fuc(a1-4)]GlcNAc(b1-2)Man(a1-3)[Gal(a1-3)Gal(b1-3)[Fuc(a1-4)]GlcNAc(b1-2)Man(a1-6)]Man(b1-4)GlcNAc(b1-4)GlcNAc
# Method in brief: as §1
# [11] = biological target: Gal(a1-3)Gal(b1-4)GlcNAc(b1-2)Man(a1-3)[Gal(a1-3)Gal(b1-4)GlcNAc(b1-2)Man(a1-6)]Man(b1-4)GlcNAc(b1-4)GlcNAc
# Method in brief: as §1
# [12] = biological target: Gal(a1-4)Gal(b1-4)GlcNAc(b1-2)Man(a1-3)[Gal(a1-4)Gal(b1-4)GlcNAc(b1-2)Man(a1-6)]Man(b1-4)GlcNAc(b1-4)GlcNAc
# Method in brief: as §1
# [13] = biological target: Gal(b1-3)GlcNAc6S
# Method in brief: as §1
# [14] = biological target: Gal(b1-3)[Fuc(a1-4)]GlcNAc
# Method in brief: as §1
# [15] = biological target: Gal(b1-4)GalNAc(a1-3)[Fuc(a1-2)]Gal(b1-4)GlcNAc
# Method in brief: as §1
# [16] = biological target: Gal(b1-4)GlcNAc(b1-2)Man
# Method in brief: as §1
# [17] = biological target: Gal(b1-4)GlcNAc(b1-3)Gal(b1-4)GlcNAc(b1-2)Man(a1-3)[Gal(b1-4)GlcNAc(b1-3)Gal(b1-4)GlcNAc(b1-2)Man(a1-6)]Man(b1-4)GlcNAc(b1-4)GlcNAc
# Method in brief: as §1
# [18] = biological target: Gal(b1-4)GlcNAc(b1-3)Gal(b1-4)GlcNAc(b1-3)Gal(b1-4)GlcNAc(b1-2)Man(a1-3)[Gal(b1-4)GlcNAc(b1-3)Gal(b1-4)GlcNAc(b1-3)Gal(b1-4)GlcNAc(b1-2)Man(a1-6)]Man(b1-4)GlcNAc(b1-4)GlcNAc
# Method in brief: as §1
# [19] = biological target: Gal(b1-4)GlcNAc(b1-3)Gal(b1-4)GlcNAc(b1-3)Gal(b1-4)GlcNAc(b1-3)Gal(b1-4)GlcNAc(b1-2)Man(a1-3)[Gal(b1-4)GlcNAc(b1-3)Gal(b1-4)GlcNAc(b1-3)Gal(b1-4)GlcNAc(b1-3)Gal(b1-4)GlcNAc(b1-2)Man(a1-6)]Man(b1-4)GlcNAc(b1-4)GlcNAc
# Method in brief: as §1
# [20] = biological target: Gal(b1-4)GlcNAc(b1-3)Gal(b1-4)GlcNAc(b1-3)Gal(b1-4)GlcNAc(b1-3)Gal(b1-4)GlcNAc(b1-2)Man(a1-3)[Gal(b1-4)GlcNAc(b1-3)Gal(b1-4)GlcNAc(b1-3)Gal(b1-4)GlcNAc(b1-3)Gal(b1-4)GlcNAc(b1-2)Man(a1-6)]Man(b1-4)GlcNAc(b1-4)[Fuc(a1-6)]GlcNAc
# Method in brief: as §1
# [21] = biological target: Gal(b1-4)GlcNAc(b1-3)Gal(b1-4)GlcNAc(b1-3)Gal(b1-4)GlcNAc(b1-3)Gal(b1-4)GlcNAc(b1-3)Gal(b1-4)GlcNAc(b1-2)Man(a1-3)[Gal(b1-4)GlcNAc(b1-3)Gal(b1-4)GlcNAc(b1-3)Gal(b1-4)GlcNAc(b1-3)Gal(b1-4)GlcNAc(b1-3)Gal(b1-4)GlcNAc(b1-2)Man(a1-6)]Man(b1-4)GlcNAc(b1-4)[Fuc(a1-6)]GlcNAc
# Method in brief: as §1
# [22] = biological target: Gal(b1-4)GlcNAc(b1-3)Gal(b1-4)GlcNAc(b1-3)[Gal(b1-4)GlcNAc(b1-3)Gal(b1-4)GlcNAc(b1-6)]GalNAc
# Method in brief: as §1
# [23] = biological target: Gal6S(b1-3)GlcNAc6S
# Method in brief: as §1
# [24] = biological target: Gal6S(b1-4)GlcNAc
# Method in brief: as §1
# [25] = biological target: GalNAc(a1-3)GalNAc(b1-3)Gal(a1-4)Gal(b1-4)Glc
# Method in brief: as §1
# [26] = biological target: GalNAc(b1-3)Gal(a1-4)Gal(b1-4)GlcNAc
# Method in brief: as §1
binder,measurement,setting,value
B1,glycan array binding signal (z-score),[1],-0.132
same,glycan array binding signal (z-score),[2],-0.153
same,glycan array binding signal (z-score),[3],0.121
same,glycan array binding signal (z-score),[4],-0.264
same,glycan array binding signal (z-score),[5],1.94
same,glycan array binding signal (z-score),[6],-0.189
same,glycan array binding signal (z-score),[7],-0.187
same,glycan array binding signal (z-score),[8],8.15
same,glycan array binding signal (z-score),[9],-0.169
same,glycan array binding signal (z-score),[10],0.01
same,glycan array binding signal (z-score),[11],0.343
same,glycan array binding signal (z-score),[12],-0.176
same,glycan array binding signal (z-score),[13],-0.212
same,glycan array binding signal (z-score),[14],-0.25
same,glycan array binding signal (z-score),[15],-0.212
same,glycan array binding signal (z-score),[16],0.009
same,glycan array binding signal (z-score),[17],7.65
same,glycan array binding signal (z-score),[18],3.39
same,glycan array binding signal (z-score),[19],0.208
same,glycan array binding signal (z-score),[20],0.223
same,glycan array binding signal (z-score),[21],-0.05
same,glycan array binding signal (z-score),[22],2.45
same,glycan array binding signal (z-score),[23],-0.043
same,glycan array binding signal (z-score),[24],-0.175
same,glycan array binding signal (z-score),[25],-0.178
same,glycan array binding signal (z-score),[26],0.287
